About 83,000 compounds went through this panel and 20% of them were active in at least one assay; those are over-represented in the sample as a whole.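 Plates (96-well) were seeded with cells, treated with compound at one concentration, and incubated for 48 hours before percent growth was determined.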 Values without a mark were called inactive. The source made the active and inactive calls. How the source made its calls: active means growth percent below 10; inactive means the rest.
Tests used:
Assay in all cases: NCI-60 one-dose screen, 48 h (100 = growth as untreated, 0 = no growth, -100 = all killed)
Conditions in all cases: 10 µM
HT29 colon = test system: HT29 colon
SNB-75 CNS = test system: SNB-75 CNS
SNB-19 CNS = test system: SNB-19 CNS
U251 CNS = test system: U251 CNS
PC-3 prostate = test system: PC-3 prostate
SK-MEL-5 melanoma = test system: SK-MEL-5 melanoma
LOX IMVI melanoma = test system: LOX IMVI melanoma
SK-MEL-28 melanoma = test system: SK-MEL-28 melanoma
SK-MEL-2 melanoma = test system: SK-MEL-2 melanoma
SN12C renal = test system: SN12C renal
UO-31 renal = test system: UO-31 renal
TK-10 renal = test system: TK-10 renal
ACHN renal = test system: ACHN renal
CAKI-1 renal = test system: CAKI-1 renal
A498 renal = test system: A498 renal
CCRF-CEM leukemia = test system: CCRF-CEM leukemia
MOLT-4 leukemia = test system: MOLT-4 leukemia
SR leukemia = test system: SR leukemia
EKVX NSCLC = test system: EKVX NSCLC

Compound | growth (HT29 colon) | growth (SNB-75 CNS) | growth (SNB-19 CNS) | growth (U251 CNS) | growth (PC-3 prostate) | growth (SK-MEL-5 melanoma) | growth (LOX IMVI melanoma) | growth (SK-MEL-28 melanoma) | growth (SK-MEL-2 melanoma) | growth (SN12C renal) | growth (UO-31 renal) | growth (TK-10 renal) | growth (ACHN renal) | growth (CAKI-1 renal) | growth (A498 renal) | growth (CCRF-CEM leukemia) | growth (MOLT-4 leukemia) | growth (SR leukemia) | growth (EKVX NSCLC)
CCCCCCc1cc(N=Nc2ccc(S(=O)(=O)Nc3cc(C)nc(C)n3)cc2)c(O)cc1O | 95.6% | 91.8% | 103% | 100% | 96.2% | 98.9% | 96.2% | 115% | 90.5% | 97.2% | 74.5% | 107% | 99.1% | 98.9% | 98.7% | 94.8% | 88.7% | 91.9% | 
COc1ccc(-c2nc3sc(C4CC4)nn3c2/C=C2/C(=O)Nc3ccc(OC)cc32)cc1 | 73.2% | -2.41% (active) | 66.8% | 72.8% | 58.1% | 52.8% | 52.1% | 24.9% |  | 91.9% | 75.6% | 95.8% | 78% | 78.8% |  | 75.8% |  | 26.5% | 
O=C(Nc1cccc(-n2cc(-c3ccncc3)c(-c3ccc(O)c(Cl)c3)n2)c1)Nc1cccc(C(F)(F)F)c1 | 22% | -0.929% (active) | 32.2% | -70.8% (active) | -15.7% (active) | -49% (active) | 1.13% (active) | -5.89% (active) |  | 10.3% | -9.43% (active) | -0.882% (active) | 8.15% (active) | -14.5% (active) |  | -0.796% (active) | -25% (active) | -16.7% (active) | 
COc1cc(OC)cc(-c2cncn2-c2ccc(-c3nc4cc(OC)cc(OC)c4s3)cc2)c1 | 36.4% | 60.9% | 63.6% | 40.8% | 34.1% | 39.5% | 51.4% | 82.7% | 81.1% | 80.4% | 49.5% |  | 67.4% | 29% |  | 21.6% | 44.3% | 35.5% | 51.3%
C[C@@H]1C=C2C(=O)O[C@@H]3CC[C@H](C1)[C@]23O | 73.8% | 69.3% | 105% | 87.6% | 87.2% | 92.8% | 55.1% | 88.1% | 97.3% | 81% | 63.4% | 75.8% | 72.3% | 50.6% | 129% | 18.6% | 62.8% | 18.6% | 
FC(F)(F)c1ccc(-c2cnc(Cl)nc2N2CCC3(CC2)OCCO3)cc1 | 96.9% | 93.8% | 102% | 85.3% | 87.2% | 93.8% | 90.4% | 102% |  | 103% | 69.5% | 89.8% | 92.6% | 86.5% | 75.8% | 91.1% | 74% | 81.5% | 
O=C(Nc1nc2ccccc2s1)Nc1ccc([N+](=O)[O-])cc1Cl | 55.8% | 16.8% | 111% | 32.6% | 52% | 98.5% | 12.7% | 68.5% | 111% | 78.8% | 26.8% | 57% | 88% |  | 106% | 57.7% | 91.1% | 48.3% | 90.4%
COc1ccc2c(c1)N(CCO)C1=C(C(=O)OC1)C2c1ccc(OC)c(OC)c1 (stereo not given) | 9.84% (active) | 16.2% | 53.2% | 34.5% | 38% | 16.9% | 38.2% | 61.6% |  | 60.8% | 60.9% | 59.3% | 43.7% | 52.3% | 14.9% | 34.2% | 43.4% | 21% | 67%
Clc1ccc(Nc2ccnc(NCCNc3ccnc4cc(Cl)ccc34)n2)cc1 | -37.4% (active) | 4.36% (active) | 69.6% | -48% (active) | 14.7% | -100% (active) | -79.5% (active) | -100% (active) |  | 48% | -26.3% (active) | -29.9% (active) | -7.16% (active) | -7.16% (active) | 17.9% | 1.25% (active) | -28% (active) | -22.3% (active) | 
Nc1ccc2c(c1)Cc1cc(N)c(Br)cc1-2 | 107% | 67.1% | 114% | 108% | 96.9% | 97.8% | 96.8% | 115% | 116% | 113% | 76.9% | 138% | 87% | 86.6% |  | 82.1% | 94.1% |  | 46.8%
O=C(Nc1ccncc1)C(=O)c1cn(S(=O)(=O)c2ccc(F)cc2)c2ccccc12 | 1.81% (active) | 45% | 67.2% | 19.4% | 27.4% | 17.7% | 38.3% | 56.1% | 11.2% | 41.9% | 20.6% | 79% | 57.7% | 52.9% | 66.2% | 43.6% | 25.7% | 2.09% (active) | 52.1%
CCCN(CCC)CCC(O)c1cc2c(c3ccccc13)CCCC2 (stereo not given) | 52.3% | 75.7% | 90.5% | 83.5% | 80.9% | 94.7% | 89% | 98.1% | 108% | 82% | 71.4% | 101% | 86.9% | 96.1% | 74.4% | 93.8% | 92.9% | 75.3% | 
COc1cc(Nc2ncnc(Nc3ccc4c(n3)NC(=O)C(C)(C)O4)n2)cc(OC)c1OC | -12.6% (active) | -80.3% (active) | 31.1% | 15.9% | 25.5% | 48.2% | -27% (active) | 51.2% | 46.5% | 18.9% | -6.15% (active) | -36.4% (active) | 14.6% | -10.2% (active) | -75.1% (active) | 25.1% | 33.9% | 9.18% (active) | 
NC(=O)c1ccc(-c2cccc3c(=O)nc(N4CCOCC4)oc23)cc1 | 101% | 74.5% | 99.1% | 97.7% | 89.9% | 97.8% | 91.1% | 103% | 102% | 104% | 89.2% |  | 100% |  | 98.2% | 98.6% | 103% | 92% | 97.3%
C=C1c2c(C)nn(-c3ccc(OC)cc3)c2N(C)C23C[C@@H]1C1(C)c4c(C)nn(-c5ccc(OC)cc5)c4N(C)C(C)(C[C@H]12)C3 (stereo not given in full) | 19.4% | 59.6% | 46.8% | 32.1% | -4.74% (active) | 16.1% | 18.4% | 56.8% | 37.2% | 23.8% | 16.2% |  | 33.8% | 2.18% (active) | 40.2% | 21.7% | 14.9% | 3.27% (active) | 
CCN(CC)CCCC(C)Nc1nc(-c2ccc(OC)cc2)nc2cc(Cl)ccc12 (stereo not given) | 27.9% | 59.6% | 74.6% | 57% | 48.4% | 0.434% (active) | 32.8% | -70% (active) | 98.2% | 58% | 45% | 88.8% | 37% | 78.8% | 37.4% | 57.9% | 37.7% | 51.8% | 70.2%
COc1ccc2c(c1)C(=O)c1c-2c(OCCN(C)C)nc2cc(OC)c(OC)cc12 | 30.1% | 51.7% | 57.1% | 50.5% | 69.2% | 89.7% | -36.6% (active) | 112% | 54.3% | 51.9% | 46.8% | 64.2% | 38.3% | 81% | 102% | 28.2% | 11.6% | 1.83% (active) | 93.9%
O=C(O)CCCCSc1ncnc2nc[nH]c12 | 106% | 102% | 107% | 95.5% | 99.1% | 101% | 92.3% | 112% | 92.4% | 107% | 70% | 98% | 102% | 93.5% | 132% | 101% | 101% |  | 
